# Results reported in the supplement of paper PMC12350171.
# Where a name gives a salt, the structure may show the parent alone. A number with no mark means an inactive call.
# Legend:
# Details in all cases: 20 µM
# [1] = system: Salmonella enterica typhimurium; test: growth AUC normalised to DMSO control (fraction of control); higher = less growth inhibition, active = hit call of the paper
# How it was run: (§1)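 Hemin and NAD were added to the medium for Haemophilus parainfluenzae. All pathogens, after two anaerobic passages, were inoculated at a starting OD578 of 0.01 into pre-reduced mGAM plates with 20 μM compound and 1% DMSO under breathable seals, and OD578 was read hourly for 24 h in three biological replicates. AUC of each growth curve was obtained with the trapezoidal rule up to the exponential-to-stationary transition and normalised to DMSO controls from the same plate.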
# Shigella flexneri = test: as above
# How it was run: as §1
# Vibrio cholerae = test: as above
# How it was run: as §1
# [2] = system: Yersinia pseudotuberculosis; test: as above
# How it was run: as §1
# P. vulgatus RND KO = test: growth AUC normalised to DMSO control (median) (fraction of control); higher = less growth inhibition, active = hit call of the paper
# How it was run: (§2)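 In 96-well plates of mGAM seeded at OD578 0.01, strains that had been passaged twice overnight without oxygen were exposed to approved-drug library compounds at 20 μM with 1% DMSO. Hourly OD578 readings were taken for 24 h in an anaerobic incubator. The trapezoidal-rule area under the curve, with curves truncated at entry into stationary phase, was expressed relative to same-plate vehicle wells as the median of three biological replicates.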
# P. vulgatus WT = test: as above
# How it was run: as §2
# [3] = system: S. enterica typhimurium WT; test: as above
# How it was run: as §2
# [4] = system: S. enterica typhimurium tolC KO; test: as above
# How it was run: as §2
# 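Wherever growth AUC normalised to DMSO control (median) is given: active when median AUC fell below 0.1.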
SMILES,growth AUC normalised to DMSO control [1],growth AUC normalised to DMSO control (Shigella flexneri),growth AUC normalised to DMSO control (Vibrio cholerae),growth AUC normalised to DMSO control [2],growth AUC normalised to DMSO control (P. vulgatus RND KO),growth AUC normalised to DMSO control (P. vulgatus WT),growth AUC normalised to DMSO control [3],growth AUC normalised to DMSO control [4]
CCCCNC(=O)NS(=O)(=O)c1ccc(C)cc1 [Tolbutamide],1.01,0.995,0.956,0.998,1.02,1.04,0.996,1
CC(Cc1cccc(C(F)(F)F)c1)NCCOC(=O)c1ccccc1 (configuration not stated) [Benfluorex],0.94,0.968,0.869 (active),1.01,0.956,0.975,0.986,0.98
Cc1cc(C(C)(C)C)c(O)c(C)c1CC1=NCCN1 [Oxymetazoline hydrochloride],0.997,0.994,1,1,0.994,0.988,1.01,0.985
COc1ccc2c(c1)N(C[C@H](C)CN(C)C)c1ccccc1S2 [Methotrimeprazine maleate salt],1.01,1.03,1,0.99,1.04,1.02,0.995,0.954
CC(C)(C#N)c1cc(Cn2cncn2)cc(C(C)(C)C#N)c1 [Anastrozole],1.02,1.07,1.04,0.696,1.09,1.06,0.991,0.996
NC1CCN(c2nc3c(cc2F)c(=O)c(C(=O)O)cn3-c2ccc(F)cc2F)C1 (configuration not stated) [Tosufloxacin hydrochloride],0.00626 (active),0.0173 (active),0.0443 (active),0.0355 (active),0.0157 (active),0.012 (active),0.00524 (active),0.00501 (active)
O=S(=O)(O)c1cc(O)ccc1O [Ethamsylate diethylammonium salt],1,0.998,0.999,1.01,0.99,0.994,1,0.999
CCn1cc(C(=O)O)c(=O)c2cc(F)c(N3CCN(C)CC3)cc21 [Pefloxacin],0.00601 (active),0.0383 (active),0.0435 (active),0.0255 (active),1.01,0.799,0.00724 (active),0.00757 (active)
C[N+]1(CCCCC[N+]2(C)CCCC2)CCCC1 [Pentolinium bitartrate],0.991,1,0.874,0.994,1,0.978,0.989,0.996
Cc1ccc(C)c(OCCCC(C)(C)C(=O)O)c1 [Gemfibrozil],0.997,0.972,0.983,1,0.969,0.972,1,0.977
Nc1c(Br)cc(Br)cc1CN[C@H]1CC[C@H](O)CC1 [Ambroxol hydrochloride],0.979,0.987,0.963,1,0.955,0.961,0.982,0.991
O=C(O)c1cc(-c2ccc(F)cc2F)ccc1O [Diflunisal],0.983,0.997,0.899,0.984,0.999,1.07,0.973,0.943
O=C(O)c1cccnc1Nc1cccc(C(F)(F)F)c1 [Niflumic acid],0.989,0.998,0.897,1.01,0.907,0.936,1,0.961
COc1cc2ncnc(Nc3ccc(F)c(Cl)c3)c2cc1OCCCN1CCOCC1 [Gefitinib],1.01,1.02,1,0.983,1.07,1.07,1.01,0.928
CN(C)CCOC1=Cc2ccccc2Sc2ccc(Cl)cc21 [Zotepine],1.01,1,0.877,1,0.935,0.874,1.01,0.959
NC(=O)N1c2ccccc2C=Cc2ccccc21 [Carbamazepine],0.997,0.996,0.999,1,1,1.04,0.998,0.999
N=C(NCCCCCCNC(=N)NC(=N)Nc1ccc(Cl)cc1)NC(=N)Nc1ccc(Cl)cc1 [Chlorhexidine],0.355 (active),0.0156 (active),0.954,0.307 (active),0.00823 (active),0.0134 (active),0.942,0.816
Cc1noc(NS(=O)(=O)c2ccc(N)cc2)c1C [Sulfisoxazole],0.995,1,1.03,0.971,1,1.05,0.997,0.98
CC1CNc2c(cccc2S(=O)(=O)N[C@@H](CCCNC(=N)N)C(=O)N2CC[C@@H](C)C[C@@H]2C(=O)O)C1 (some centres not stated) [Argatroban],1,1.03,1,1.02,1.03,1.06,1.01,0.996
NS(=O)(=O)c1cc(C2(O)NC(=O)c3ccccc32)ccc1Cl (configuration not stated) [Chlorthalidone],1,0.989,0.995,0.994,1,0.986,1,0.998
CCCCOc1cc(C(=O)OCCN(CC)CC)ccc1N [Benoxinate hydrochloride],1,0.991,0.936,0.992,1,0.977,0.978,0.991
Cc1cc(=O)oc2cc(O)ccc12 [Hymecromone],1.01,1,0.998,0.95,1.03,1.05,0.999,1.02
CCOC(=O)[C@H](CCc1ccccc1)N[C@@H](C)C(=O)N1CCC[C@H]1C(=O)O [Enalapril maleate],1,1.04,1.03,1.02,1,1.02,1.01,0.997
Cc1ncc([N+](=O)[O-])n1CC(O)CCl (configuration not stated) [Ornidazole],0.995,0.987,1.01,0.964,0.0124 (active),0.00943 (active),0.99,0.99
CN(C)CCC=C1c2ccccc2CCc2ccccc21 [Amitryptiline hydrochloride],0.997,0.999,0.905,1.01,0.993,0.959,0.998,0.97
CN(C)[C@@H]1C(=O)C(C(=O)NCNCCCC[C@H](N)C(=O)O)=C(O)[C@@]2(O)C(=O)C3=C(O)c4c(O)cccc4[C@@](C)(O)[C@H]3C[C@@H]12 [Lymecycline],0.903 (active),0.947,0.448 (active),1.01,0.779,0.835,0.94,0.94
CC(C)(C)NC[C@H](O)COc1ccccc1C1CCCC1 [Penbutolol sulfate],1.01,1.02,1,1.02,0.994,1.01,1,0.947
CC(COc1ccccc1)NC(C)C(O)c1ccc(O)cc1 (configuration not stated) [Isoxsuprine hydrochloride],0.979,0.989,1,0.989,1.02,1.01,0.998,1
Nc1nc(O)c2ncn(CCC(CO)CO)c2n1 [Penciclovir],1.01,1.01,1.06,1.02,1.02,1.03,1,0.997
